Only some compounds are listed: those with a hit (about 0.47% of all), similar ones and a draw of the others.
AID inh: blocks human AID cytidine deaminase activity. AID deamination FRET fluorescence, UDG-coupled, 4 h. AID 1347428. hit rate 0.32% among 91,000. Potency, µM (titrated, usually from 115 µM), actives largely listed as inhibitors; also: nearly all actives have a fitted effect of over 25% in size
Target sequence (Q9GZX7 whole entry, looked up): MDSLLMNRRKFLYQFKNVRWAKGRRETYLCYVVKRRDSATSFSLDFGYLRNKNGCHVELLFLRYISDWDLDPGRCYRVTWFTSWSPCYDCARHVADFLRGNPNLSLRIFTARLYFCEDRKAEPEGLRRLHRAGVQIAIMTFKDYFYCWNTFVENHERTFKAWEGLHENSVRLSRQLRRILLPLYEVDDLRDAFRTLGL
UDG counter: UDG inhibition counter-screen; FRET deamination/UDG coupled assay, UDG read, 4 h; Potency, µM (titrated, usually from 115 µM), inactives show at the top dose activity change, negative = inhibition, usual class: inhibitors; hit rate 0.14% among 91,000; AID 1347430; also: nearly all actives have a fitted effect of over 65% in size
* hit, by the source's call; i = inactive; ? = inconclusive; ! = not active in a repeat; [ ] = remark or other dose. Calls follow the shape of the dose curve; as a rule, active = well fitted curve in the direction sought with a large enough effect; inconclusive = small, poorly fitted or top-dose-only effect, or another doubt; inactive = no such curve, though single readings can be large; an effect the other way counts as inactive or inconclusive. % is scaled to controls: 0 for no effect and ±100 for the full control effect; potency is read from the fitted curve at half-maximal effect.

SMILES | AID inh | UDG counter
O=C(c1ccc(Cl)cc1Cl)C(Br)C(O)C(Cl)(Cl)Cl (centres undefined) | i | -1.3%
Cl/C(=C/c1ccc(Cl)cc1)c1ncc(-c2ccc(Cl)cc2)o1 | i | -2.6%
CC(C)NC[C@H](O)c1ccc(O)c(O)c1 | 79.4µM*! | -9.0%
C=Cc1ccc(CSc2nc(-c3ccc(C)cc3)nc3c2Cc2c(CO)cnc(C)c2O3)cc1 | 31.6µM* | 5.7%
CCOc1ccc2c(c1)C(NC(C)=O)C(=O)N2CCOc1ccccc1 (centres undefined) | i | -8.0%
CCCSc1ccc(C(=O)CCN(C)C)cc1 | i | 0.3%
O=C(/C=C/c1ccco1)OC(C(=O)c1ccccc1)c1ccccc1 (centres undefined) | i | -8.0%
Cc1cc(N(CCO)Cc2ccccc2)n2nc(-c3ccc(C(C)(C)C)cc3)nc2n1 | i | -2.1%
O=C(O)COc1c(Cl)cc(/C=C2/NC(=O)NC2=O)cc1Cl | i | 6.3%
Cc1cc(N(C)Cc2ccccc2)n2nc(-c3ccc(C(C)(C)C)cc3)nc2n1 | 35.5µM* | 0.0%
COc1cccc(/C=C(/C#N)C(=O)c2ccccc2)c1OC(F)F | i | -8.1%
COc1ccccc1OCCSc1nc(-c2ccc(C(C)(C)C)cc2)nc2cc(=O)[nH]n12 | 79.4µM* | -27.3%
CCOC(=O)N1CCc2c(sc(NCc3cccc(F)c3)c2C(=O)Nc2ccc(OC)cc2)C1 | i | ?
Cc1ccc(CN(C)CC(=O)NC(=O)NCc2ccco2)cc1 | i | -6.0%
COc1cccc(-c2cc(C(F)(F)F)nc(NCc3ccc(F)cc3)n2)c1 | ? | -16.4%
Cc1ccc(Cl)cc1NC(=O)Nc1cn(CC(C)C)c(=O)c2ccccc12 | 79.4µM* | 0.4%
Cc1ccc(Cn2ccnc2SCC(=O)Nc2ccc3c(c2)OCCO3)cc1 | i | -12.8%
COc1ccc(-c2noc(CSc3nnc(-c4ccncc4)n3-c3cccc(C)c3)n2)cc1OC | ? | 79.4µM*
Cc1ccc(Cl)cc1N1CCN(C(=O)C2CCN(Cc3nc(-c4ccc(Cl)cc4)oc3C)CC2)CC1 | ? | 89.1µM*
Fc1ccccc1Cn1c(-c2ccccc2)nc2ccccc21 | 44.7µM* | ?
N#Cc1ccc(NCCNc2cccc3ccccc23)nc1 | i | -3.9%
COc1cccc(Oc2coc3cc(OC(=O)c4ccc([N+](=O)[O-])cc4)ccc3c2=O)c1 | i | -3.7%
CCOC(=O)c1ccc(NC(=O)COC(=O)c2cn(CC)c3nc(C)ccc3c2=O)cc1 | i | -0.4%
CC(C)c1ccc(/C=C(/C#N)C(=O)Nc2cccc3ncccc23)cc1 | ? | -3.8%
Cn1nc(-c2ccc(N3CCOCC3)c(NC(=O)COc3ccccc3)c2)c2ccccc2c1=O | ? | 89.1µM*
SMILES | AID inh | UDG counter
COc1ccc(N(C)C(=O)c2cc3c(s2)-c2ccccc2OC3)cc1 | 44.7µM* | -8.6%
NC(=O)CCS(=O)(=O)CCN1CCCC1c1cccc(F)c1 (centres undefined) | i | 0.9%
CCN(CCCNC(=O)c1cc2c(Cl)nc3ccccc3c2s1)Cc1ccccc1 | ? | -19.4%
COc1ccc2[nH]c(C)c(C(=O)CN3CCC(C)CC3)c2c1 | i | 0.0%
Cn1cc(S(=O)(=O)N2CCC(C(=O)Nc3cccc(F)c3)CC2)cc1C(N)=O | i | 4.6%
c1ccc(CNCc2ccc(OCc3ccccc3)cc2)cc1 | i | -9.0%
Cc1ccc(OCCCSc2nc(-c3ccc(C(C)(C)C)cc3)nc3cc(=O)[nH]n23)cc1C | 44.7µM* | ?
Cc1ccc(-n2c(SCC(N)=O)nc3c(c2=O)C2(CCCC2)Cc2ccccc2-3)cc1 | i | 79.4µM*
COc1ccc(-n2c(=O)c3c4c(sc3n(Cc3ccc(C(C)(C)C)cc3)c2=O)CCC4)c(OC)c1 | 35.5µM* | ?
Clc1cccc(/C=N/Nc2ccc(Cl)c(Cl)c2)c1 | i | -14.4%
CCn1cc2nc(SCc3cccc(Cl)c3)n(Cc3ccc(C)cc3)c(=O)c2n1 | i | -15.5%
COc1ccc(Nc2nc3ccccc3nc2NS(=O)(=O)c2ccc(Cl)cc2)cc1OC | 79.4µM*! | -5.1%
Cc1oc(-c2ccc(Cl)cc2)nc1CN1CCCC(C(=O)NCc2ccccc2)C1 (centres undefined) | i | 89.1µM*
CC(C)(C)C1CCc2nc(SCC(N)=O)c(C#N)c(C(F)(F)F)c2C1 (centres undefined) | ? | 79.4µM*
COc1ccccc1C(=O)Nc1ccc2nc(N3CCC(C)CC3)cc(C)c2c1 | ? | -17.6%
COc1ccc(C2CC(=O)Nc3nc(N)sc32)cc1OC1CCCC1 (centres undefined) | ? | -16.1%
COc1ccc(OC)c(NC(=O)N2CC3CCCN3c3ccccc32)c1 (centres undefined) | 20µM* | ?
Cc1oc(-c2cccc(Cl)c2)nc1CN1CCC(C(=O)NCCCN2CCN(c3ccccc3F)CC2)CC1 | i | -6.5%
COc1cccc(C(CNCC(O)CN2CCOCC2)c2c[nH]c3ccccc23)c1OC (centres undefined) | i | 11.8%
C=CCc1ccccc1OCCSc1nc(-c2ccc(C(C)(C)C)cc2)nc2cc(=O)[nH]n12 | ? | -23.3%
COc1ccc(-c2c(C#N)c(SCC(=O)Nc3ccccc3C)nc(C)c2C(=O)Nc2ccc(Cl)cc2)cc1 | i | ?
Cc1ccc(Nc2c(-c3c[nH]c4ccccc34)nc3cc(C)ccn23)cc1 | ? | 79.4µM*
CC(C)C(C)NC(=O)CSc1ccc2ccccc2n1 (centres undefined) | i | 1.4%
Cc1nc(-c2ccncc2)[nH]c(=O)c1CC(=O)N(C)C(C)C(C)(C)C (centres undefined) | i | 2.7%
CCOC(=O)c1sc(Nc2ccc(C(C)=O)cc2)nc1C(F)(F)F | i | 0.4%
SMILES | AID inh | UDG counter
Cc1cc(-c2ccc(C)c(S(=O)(=O)N3CCCC(C)C3)c2)on1 (centres undefined) | 25.1µM* | 12.1%
Cc1cccn2c(=O)c3cc(C(=O)NC(C)c4ccccc4)c(=N)n(CCOCCO)c3nc12 (centres undefined) | i | 7.3%
N#C/C(=C/c1cccc2c1OCCCO2)c1nc2ccccc2[nH]1 | i | -3.6%
COc1ccc(CNCCC(c2ccccc2)c2ccc3c(c2)OCO3)cc1 (centres undefined) | 44.7µM* | 5.2%
Cc1cc(C(=O)CN2CCN(Cc3ccc4c(c3)CCO4)CC2)c(C)n1C1CCS(=O)(=O)C1 (centres undefined) | i | -5.3%
Cc1ccc(C)c(N2CCN(C(=O)C3CCN(Cc4nc(-c5cccc(Cl)c5)oc4C)CC3)CC2)c1 | i | 89.1µM*
CCCN1CCc2nc(N)c(C#N)c(-c3cc(OC)c(OC)c(OC)c3)c2C1 | i | ?
COC(=O)CNC(=O)c1cc(-c2ccco2)nc2ccccc12 | i | 7.5%
Cc1ccc(S(=O)(=O)Cc2ccc(C(=O)N3CCN(c4cccc(C)c4C)CC3)o2)cc1 | ? | -11.9%
COc1ccccc1OCC(=O)N1CCC(c2nc3ccccc3o2)CC1 | i | -2.9%[57.5 µM]
CC(Sc1cccc2cccnc12)C(=O)NC(=O)NC1CCCC1 (centres undefined) | i | -0.7%
Cc1ccc(CN(C(=O)COc2ccc(Cl)cc2Cl)C2CCS(=O)(=O)C2)o1 (centres undefined) | i | -11.9%
CCN(CC)CCNC(=O)c1ccc2c(=O)n3nc(Nc4ccccc4)sc3nc2c1 | 70.8µM* | -8.6%
NC(=O)COc1cccc(C2CC(=O)Nc3nc(N4CCCCC4)sc32)c1 (centres undefined) | 28.2µM* | -17.4%
CC(=O)c1cccc(OC(C)C(=O)C(C#N)C(=O)NC2CC2)c1 (centres undefined) | i | -5.9%
